# IkB sig inh = IkB Signaling | ABC-DLBCL IkBa-CBG/CBR dual luciferase ratio, 4 h; response scale: scaled: untreated 0%, proteasome inhibitor 100% | AID 445, 2006 | Potency, µM (highest dose often 57.1 µM), inactives show top-dose IkBa stabilization activation | actives 0.04% (n = 110,000); active = well fitted curve in the direction sought with a large enough effect in the signal ratio, not every such curve was filed as active; inconclusive = small, poorly fitted or top-dose-only effect, or a change in a side signal; the % refers to the signal ratio;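 also: the direction sought is a rising ratio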
#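 Luminescence ratio of IκBα-fused green versus native red beetle luciferase in OCI-Ly3 cells, 4 h post-doxycycline with compound; red signal alone, scaled from basal (0%) to zero light (-100%), flagged nonspecific or cytotoxic effects.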
# ALOX15 inhib = qHTS Assay for Inhibitors of 15-hLO (15-human lipoxygenase) | Polyunsaturated fatty acid lipoxygenase ALOX15 (Homo sapiens), P16050 | purified 15hLO-1, xylenol orange hydroperoxide absorbance | Potency, µM (doses to about 57.1 µM), inactives show at the top dose activity change, negative = inhibition, most hits filed as inhibitors | actives 1.4% (n = 74,000) | AID 887, 2007; also: % is scaled to controls: 0 for no effect and ±100 for the full control effect; nearly all actives have a fitted effect of over 55% in size
#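 Purified human 15hLO-1 (40 nM) in 25 mM Hepes pH 7.5, 0.01% Triton X-100, preincubated 15 min RT with compound, then 50 uM arachidonic acid for 6 min. Hydroperoxide read by ferrous/xylenol orange, 30 min; 573/405 nm absorbance ratio gave progress.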
# Hsp90 Hop PPI = qHTS Assay for Disrupters of an Hsp90 Co-Chaperone Interaction. actives 0.44% (n = 71,000). AlphaScreen TPR2A-His6 binding biotin-Hsp90 C-terminal peptide. Hsp90 C-terminal peptide / TPR2A (Hop) interaction, human. AID 595, 2007. Potency, µM (top dose mostly 57 µM), for the others: at the highest dose activity change, negative = inhibition; active = well fitted curve in either direction with a large enough effect; inconclusive = small, poorly fitted or top-dose-only effect, or another doubt; also: % is scaled to controls: 0 for no effect and ±100 for the full control effect
# Tau fil binding = qHTS Assay for Tau Filament Binding; recombinant tau filaments, thioflavin S fluorescence, 15 h; filaments grown with octadecylsulfate alongside compound; Potency, µM (series often up to 57.1 µM), for the others: at the top dose activity change, negative = inhibition; actives 2% (n = 71,000); AID 596, 2007;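 also: % is scaled to controls: 0 for no effect and ±100 for the full control effect; actives lower thioflavin S fluorescence by blocking filaments or displacing dye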
# Target sequence (P10636 whole entry, looked up): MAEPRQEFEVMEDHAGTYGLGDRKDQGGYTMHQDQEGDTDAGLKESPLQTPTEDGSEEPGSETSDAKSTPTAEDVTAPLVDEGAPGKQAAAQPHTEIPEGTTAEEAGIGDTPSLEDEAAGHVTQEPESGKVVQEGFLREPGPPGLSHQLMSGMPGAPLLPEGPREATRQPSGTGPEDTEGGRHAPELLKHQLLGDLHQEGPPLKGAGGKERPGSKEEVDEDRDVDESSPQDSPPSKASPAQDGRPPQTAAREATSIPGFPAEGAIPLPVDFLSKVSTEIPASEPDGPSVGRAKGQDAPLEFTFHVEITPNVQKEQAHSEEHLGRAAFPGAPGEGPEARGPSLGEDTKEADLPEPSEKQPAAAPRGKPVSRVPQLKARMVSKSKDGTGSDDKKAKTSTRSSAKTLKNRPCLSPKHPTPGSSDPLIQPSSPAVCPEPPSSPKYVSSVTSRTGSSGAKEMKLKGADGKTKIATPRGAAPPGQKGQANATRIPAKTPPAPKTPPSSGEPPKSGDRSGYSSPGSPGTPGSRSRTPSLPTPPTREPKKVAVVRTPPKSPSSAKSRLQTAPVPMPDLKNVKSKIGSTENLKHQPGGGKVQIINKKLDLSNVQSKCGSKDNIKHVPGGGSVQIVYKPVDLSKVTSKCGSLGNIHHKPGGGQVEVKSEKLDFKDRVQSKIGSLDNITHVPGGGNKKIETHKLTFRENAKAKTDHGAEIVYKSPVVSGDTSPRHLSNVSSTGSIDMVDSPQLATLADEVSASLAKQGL
#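 Tau 2 uM in ThS buffer dispensed; compound added; 60 uM ODS added (finals 1 uM tau, 30 uM ODS); 15 h 37 C; fluor ex450/em510.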
# CRE Fsk mod = Cell signaling CRE-BLA (Fsk stim); actives 2.5% (n = 71,000); CHO CRE-bla reporter (cAMP response element driving beta-lactamase), forskolin EC10, beta-lactamase ratio; Potency, µM (series often up to 38.2 µM), inactives show top-dose activity change, negative = inhibition, most hits filed as activators; active = well fitted activation curve with a large enough effect in the signal ratio, with a control signal flat, not every such curve was filed as active; inconclusive = small, poorly fitted or top-dose-only effect, or effect the other way, or a change in a side signal; the % refers to the signal ratio; also: % of control where 0% means no effect
#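 AC50 values, positive or negative, reflect shifts in EC10 NKH 477-induced CRE-bla reporter activity in CHO cells. Incubation lasted 3 h at 37 °C before CCF4 substrate (2 h, room temperature) and ratiometric 460/530 nm reading.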
# Starred values were filed as active, the others as inactive; u = inconclusive; x = no result shown; [ ] = dose if it differs, or a comment. Rows were chosen to be rich in hits. Some 3.6% of all compounds tested hit in one or more screens of this group. Unless noted, calls follow the shape of the dose curve; as a rule, active = well fitted curve in the direction sought with a large enough effect; inconclusive = small, poorly fitted or top-dose-only effect, or another doubt; inactive = no such curve, though single readings can be large; an effect the other way counts as inactive or inconclusive. Potency is read from the fitted curve at half-maximal effect.
SMILES,IkB sig inh,ALOX15 inhib,Hsp90 Hop PPI,Tau fil binding,CRE Fsk mod
CCc1nc(SCc2ccccn2)c2c(=O)n(C)c(=O)n(C)c2n1,1%,5%,-1%,-11%,2.5µM*
CC(C)Cn1c(N)c(C(=O)COC(=O)c2cc(-c3ccco3)nc3ccccc23)c(=O)n(C)c1=O,1%,u,-18%,13µM*,9%
Cc1ccc(NC(=O)c2oc3ccc4c(c3c2C)C(=O)CC(C)(C)O4)c(C)c1,-1%,x,x,x,x
CC(C)Sc1oc(-c2ccco2)nc1S(=O)(=O)c1ccc(F)cc1,7%,25µM*,-1%,-26%,3%
COc1cccc2c1C(=O)c1c(O)c3c(c(O)c1C2=O)C[C@](O)(C(=O)CO)C[C@H]3O[C@@H]1C[C@H](N)[C@H](O)[C@H](C)O1,u,12%[25.6 µM],-10%[26 µM],5µM*,8%[17.1 µM]
COc1cc(NC(=O)c2ccc(C)c(Cl)c2)ccc1NC(=O)c1cc2ccccc2o1,1%,x,x,x,x
Cc1ccc(-c2nc(CCNC(=O)C(=O)Nc3ccc(C)c(Cl)c3)cs2)cc1,0%,x,x,x,x
Cn1c(=O)[nH]c(=O)c2c1nc(N1CCCCC1)n2CCCSc1nc2ccccc2s1,0%,-17%,u,64%,2.5µM*
Cc1cccc(NC(=O)C(NS(=O)(=O)c2ccc3c(c2)oc(=O)n3C)C(C)C)c1 (stereo unspecified),2%,x,x,x,x
O=c1oc2ccccc2n1CCn1c2ccccc2c2nc3ccccc3nc21,0%,u,4%,-8%,8%
Nc1c(S(=O)(=O)O)cc(S(=O)(=O)O)c2ccc(N=Nc3ccccc3)c(O)c12,5%[11.4 µM],8%[11.4 µM],u,-1%[11.4 µM],1%[7.6 µM]
Cc1ccc2onc(CNC(=O)N3CCN(c4cc(Cl)ccc4C)CC3)c2c1,1%,x,x,x,x
CCOC(=O)c1nn(-c2ccc(OC)cc2)c(=O)c2c(N)scc12,u,7.9µM*,-13%,16µM*,6%
CC(C)CC(=O)NC1CC(=O)N(c2ccc3c(c2)OCCO3)C1 (stereo unspecified),0%,x,x,x,x
CC(C)n1cnc(S(=O)(=O)N2CCCC(C(=O)NCc3ccccc3Cl)C2)c1 (stereo unspecified),-1%,x,x,x,x
CCN(CC)CCNC(=O)Cc1nn(CC)c(=O)c2ccccc12,0%,-8%,4%,7%,1%
COc1ccc(Oc2ncc3nc(C)c(=O)n(Cc4cccc(OC)c4)c3n2)cc1,2%[11.4 µM],11%,1%,-29%,4µM*
O=C(Nc1ccc(OCc2cc(=O)n3c4c(sc3n2)CCCC4)cc1)c1ccccc1,-1%,x,x,x,x
O=C(CN1C(=O)C2(SCC(=O)N2c2cccc(F)c2)c2ccccc21)NCCc1ccccc1 (stereo unspecified),5%,x,x,x,x
Clc1ccc(C2=Nn3c(nnc3-c3n[nH]c4c3CCC4)SC2)cc1,0%,2%,-6%,-3%,2.5µM*
Nc1ccc(N=Nc2ccccc2)c(N)c1,0%,-10%,u,1.6µM*,-9%
Cn1c(-c2cccc(Br)c2)cnc1NCc1cccc(F)c1,-1%,x,x,x,x
COc1cc2c(cc1OC)-c1cc3nc4ccccc4nc3n1C(C)(C)C2,0%,13µM*,u,164%,u
COc1ccccc1-n1c(N)c(C(N)=O)sc1=S,-1%,-28%,0%,8%,u
C=CC(C1=CC(=O)C(OC)=CC1=O)c1ccccc1 (stereo unspecified),x,3.2µM*,x,x,x
O=C1CCCC2=C1C(c1ccco1)Nc1ccc3ccccc3c12 (stereo unspecified),3%,u,-7%,13µM*,-2%
COc1ccc(-c2cc(C(F)F)n3ncc(C(=O)N4CCN(C(=O)c5ccco5)CC4)c3n2)cc1,-7%,-2%,3%,-14%,16µM*
O=C1CCCC/C1=C\Nc1ccccc1C(=O)O,7%,1%,-5%,0%,-8%

# High-throughput results: PubChem, National Center for Advancing Translational Sciences (NCATS)
